Results filed as inconclusive are left out. The source made the active and inactive calls. Rule for the calls, unless noted: active = hit-call score of the fitted dose curve at least 0.9, where 1 is the maximum; inactive = score below 0.9.

This is an account of results in PubChem BioAssay (EPA / NIEHS).

Read-out in assay [1]: Macrophage colony-stimulating factor (MCSF), CSF1 (gene 1435)
Description: BSK_LPS_MCSF: BioMAP Diversity Plus: LPS Assay for Macrophage colony-stimulating factor (MCSF) Biomarker Activity (AID 2283083). Conditions: primary human HUVEC with PBMC; actives raise or lower the signal. The gist of the method: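 HUVEC–PBMC co-culture, M-CSF measured by ELISA 24 h after chemical dosing. Fitted in both directions relative to DMSO as negative control; overt cytotoxicity assessed by SRB total-protein staining in parallel cultures.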

Read-out in assay [2]: Tissue Factor, F3 (gene 2152)
The assay can be described thus: BSK_LPS_TissueFactor: BioMAP Diversity Plus: LPS Assay for Tissue Factor Biomarker Activity (AID 2283084). Conditions: primary human HUVEC with PBMC; actives raise or lower the signal. The procedure, abridged:
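Human umbilical vein endothelial cells co-cultured with PBMC were dosed with compound. Cell-surface CD142 was measured by ELISA 24 h later. Activity was fitted bidirectionally against DMSO, with SRB total-protein staining in parallel cultures for cytotoxicity.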

Read-out in assay [3]: Tumor necrosis factor (Homo sapiens) (UniProt P01375)
The assay can be described thus: BSK_LPS_TNFa: BioMAP Diversity Plus: LPS Assay for Tumour Necrosis Factor alpha (TNFa) Biomarker Activity (AID 2283085). Conditions: primary human HUVEC with PBMC; actives raise or lower the signal. The gist of the method:
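Human umbilical vein endothelial cells co-cultured with PBMC and stimulated with LPS. TNFa was measured by ELISA 24 h after chemical dosing, fitted bidirectionally relative to DMSO.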

Read-out in assay [4]: Vascular cell adhesion molecule 1 (VCAM1), VCAM1 (gene 7412)
The assay can be described thus: BSK_LPS_VCAM1: BioMAP Diversity Plus: LPS Assay for Vascular cell adhesion molecule 1 (VCAM1) Biomarker Activity (AID 2283086). Conditions: primary human HUVEC with PBMC; actives raise or lower the signal. The procedure, abridged:
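Human umbilical vein endothelial cells co-cultured with PBMC and stimulated with LPS; VCAM-1 measured by ELISA 24 h after dosing. Bidirectional curve fitting against DMSO baseline; cytotoxicity tracked in parallel by SRB total-protein staining.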

Read-out in a further assay: CD38, CD38 (gene 952)
Description: BSK_SAg_CD38: BioMAP Diversity Plus: SAg Assay for CD38 Biomarker Activity (AID 2283087). Conditions: primary human HUVEC with PBMC; actives raise or lower the signal. The procedure, abridged: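 Human HUVEC plus PBMC co-culture stimulated with superantigen; CD38 measured by ELISA 24 h after chemical dosing. Fluorescence read-out, bidirectional fit against DMSO; cytotoxicity tracked in parallel by SRB and Alamar Blue.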

Read-out in a further assay: CD40, CD40 (gene 958)
Description: BSK_SAg_CD40: BioMAP Diversity Plus: SAg Assay for CD40 Biomarker Activity (AID 2283088). Conditions: primary human HUVEC with PBMC; actives raise or lower the signal. The procedure, abridged: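 HUVEC plus PBMC co-culture, superantigen-activated, with CD40 read by ELISA 24 h after dosing. Curves fitted in both directions against DMSO. Overt cytotoxicity checked by parallel SRB total-protein staining.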

Read-out in a further assay: CD69, CD69 (gene 969)
The assay can be described thus: BSK_SAg_CD69: BioMAP Diversity Plus: SAg Assay for CD69 Biomarker Activity (AID 2283089).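 For AC50: cell surface CD69 protein quantified by ELISA with fluorescence detection.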 Conditions: primary human HUVEC with PBMC; actives raise or lower the signal. The procedure, abridged: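 Endothelial/PBMC co-culture; chemical added; 24 h incubation; CD69 ELISA with fluorescence detection; bidirectional fit vs DMSO.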

Read-out in assay [5]: Monocyte Chemoattractant Protein-1 (MCP1), CCL2 (gene 6347)
The assay can be described thus: BSK_SAg_MCP1: BioMAP Diversity Plus: SAg Assay for Monocyte Chemoattractant Protein-1 (MCP1) Biomarker Activity (AID 2283090). Conditions: primary human HUVEC with PBMC; actives raise or lower the signal. The procedure, abridged:
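MCP-1 levels in the endothelial–PBMC SAg co-culture were quantified by ELISA at 24 h post-dosing; both increases and decreases versus DMSO scored. Cytotoxicity monitored by SRB total protein in parallel cultures.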

Read-out in assay [6]: E-selectin (Homo sapiens) (UniProt P16581)
Description: BSK_SAg_Eselectin: BioMAP Diversity Plus: SAg Assay for Eselectin Biomarker Activity (AID 2283091). Conditions: primary human HUVEC with PBMC; actives raise or lower the signal. The gist of the method: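 Human umbilical vein endothelial cells co-cultured with peripheral blood mononuclear cells, SAg system. E-selectin is measured by ELISA 24 h after dosing and fitted bidirectionally against DMSO. Cytotoxicity is checked by SRB staining of parallel cultures.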

A short description of assay [7]: BSK_SAg_PBMCCytotoxicity: PBMC Cytotoxicity Assessment in the BioMAP Diversity Plus: SAg Assay (AID 2283093).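 For AC50: PBMC superantigen activated with SEB plus TSST-1 one hour after compound addition.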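 Note: PBMC viability measured as Alamar Blue reduction fluorescence at 546/580 nm; fitted both ways against DMSO so a hit may be loss or gain of signal.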 Conditions: primary human HUVEC with PBMC. The gist of the method: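 Human umbilical vein endothelial cells co-cultured with PBMC; PBMC (75,000/well) pre-treated with compound 1 h, then activated with SEB and TSST-1 (20 ng/mL final each) for 90 h. Alamar Blue added 6 h, fluorescence 546/580 nm; bidirectional fit versus DMSO.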

Read-out in assay [8]: Interleukin-8 (IL8), CXCL8 (gene 3576)
The assay can be described thus: BSK_SAg_IL8: BioMAP Diversity Plus: SAg Assay for Interleukin-8 (IL8) Biomarker Activity (AID 2283094). Conditions: primary human HUVEC with PBMC; actives raise or lower the signal. The procedure, abridged:
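Human umbilical vein endothelial cells co-cultured with PBMC, stimulated with superantigen; IL-8 measured by ELISA 24 h after chemical dosing. Bidirectional fitting versus DMSO; SRB staining in parallel cultures tracks cytotoxicity.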

A short description of assay [9]: BSK_SAg_Proliferation: Cell Proliferation Assessment in the BioMAP Diversity Plus: SAg Assay (AID 2283095). Conditions: primary human HUVEC with PBMC. The gist of the method: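 Human umbilical vein endothelial cells co-cultured with PBMC; sulforhodamine B total-protein staining (0.1% SRB after 10% TCA fixation, absorbance 560 nm) at 96 h in sub-confluent culture. Fitted bidirectionally against DMSO.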

Assay [10] is described as follows: BSK_SAg_SRB: Viability Assessment in the BioMAP Diversity Plus: SAg Assay (AID 2283096).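 Note: cells read one day after compound addition; hits may be either gain or loss of signal compared with DMSO.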 Conditions: primary human HUVEC with PBMC. The gist of the method: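 Endothelial/PBMC primary human co-culture; compound 24 h; fix 10% TCA, stain 0.1% SRB, A560; protein content as cytotoxicity proxy; bidirectional curve fit, DMSO = baseline.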
The target of assay [11] is human CYP1A1, CYP1A1 (gene 1543) (UniProt P04798). Description: NVS_ADME_hCYP1A1: NovaScreen (NVS) CYP450-related Enzyme Activity (ADME) Assay for human CYP1A1 (AID 2283100; active = hit-call score of the fitted dose curve at least 0.9, where 1 is the maximum). The gist of the method: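 Recombinant CYP1A1 with a fluorogenic substrate, cell-free, read 1 h after dosing; acetonitrile as negative control. Single-concentration screen at 10 uM in duplicate, then concentration-response up to 20 uM for chemicals meeting ~30% inhibition threshold.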

Read-out in assay [12]: Monokine induced gamma interferon (MIG), CXCL9 (gene 4283)
The assay can be described thus: BSK_SAg_MIG: BioMAP Diversity Plus: SAg Assay for Monokine induced gamma interferon (MIG) Biomarker Activity (AID 2283092). Conditions: primary human HUVEC with PBMC; actives raise or lower the signal. The gist of the method: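 Measures CXCL9 protein by ELISA in a human vascular primary-cell co-culture (umbilical vein endothelium with PBMC) 24 h after chemical addition. Activity is scored up or down from the DMSO control.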

The target of assay [13] is human CYP2B6, CYP2B6 (gene 1555) (UniProt P20813). Description: NVS_ADME_hCYP2B6: NovaScreen (NVS) CYP450-related Enzyme Activity (ADME) Assay for human CYP2B6 (AID 2283101; active = hit-call score of the fitted dose curve at least 0.9, where 1 is the maximum). The gist of the method:
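Recombinant protein, specific fluorescent substrate, read at 1 h post-dosing. Primary: single 10 uM, duplicate; follow-up: concentration series. Activity = signal loss vs acetonitrile baseline, with positive and negative controls on every plate.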

Assay [14] concerns the target human CYP1A2, CYP1A2 (gene 1544) (UniProt P05177). Description: NVS_ADME_hCYP1A2: NovaScreen (NVS) CYP450-related Enzyme Activity (ADME) Assay for human CYP1A2 (AID 2283102; active = hit-call score of the fitted dose curve at least 0.9, where 1 is the maximum;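 note: potency for inhibition since loss of fluorescence marks reduced CYP1A2 activity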). The gist of the method: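 Recombinant human CYP1A2 from insect cells, cell-free, fluorogenic substrate; read 0.5 h after dosing with loss of fluorescence signal indicating inhibition. Primary screen in duplicate at 10 uM, acetonitrile as negative control.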

E-selectin (Homo sapiens), sequence (P16581 whole entry, looked up): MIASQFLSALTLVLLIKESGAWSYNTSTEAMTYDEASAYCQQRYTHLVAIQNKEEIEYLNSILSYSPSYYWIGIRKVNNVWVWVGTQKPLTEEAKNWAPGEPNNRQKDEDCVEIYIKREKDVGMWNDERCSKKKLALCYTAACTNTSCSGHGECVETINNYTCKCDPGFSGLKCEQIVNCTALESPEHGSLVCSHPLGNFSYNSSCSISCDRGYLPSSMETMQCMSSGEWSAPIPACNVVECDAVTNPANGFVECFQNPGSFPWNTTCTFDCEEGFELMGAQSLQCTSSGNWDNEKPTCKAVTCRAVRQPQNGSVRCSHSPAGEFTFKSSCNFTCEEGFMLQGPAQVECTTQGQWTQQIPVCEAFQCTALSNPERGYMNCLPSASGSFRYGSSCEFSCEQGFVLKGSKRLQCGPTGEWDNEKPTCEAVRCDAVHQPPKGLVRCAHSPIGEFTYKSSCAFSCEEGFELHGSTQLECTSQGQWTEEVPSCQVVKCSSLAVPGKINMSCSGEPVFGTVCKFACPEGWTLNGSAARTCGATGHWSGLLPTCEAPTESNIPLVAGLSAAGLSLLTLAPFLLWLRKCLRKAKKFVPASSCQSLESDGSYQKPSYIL
human CYP1A1, CYP1A1 (gene 1543), sequence (P04798 whole entry, looked up): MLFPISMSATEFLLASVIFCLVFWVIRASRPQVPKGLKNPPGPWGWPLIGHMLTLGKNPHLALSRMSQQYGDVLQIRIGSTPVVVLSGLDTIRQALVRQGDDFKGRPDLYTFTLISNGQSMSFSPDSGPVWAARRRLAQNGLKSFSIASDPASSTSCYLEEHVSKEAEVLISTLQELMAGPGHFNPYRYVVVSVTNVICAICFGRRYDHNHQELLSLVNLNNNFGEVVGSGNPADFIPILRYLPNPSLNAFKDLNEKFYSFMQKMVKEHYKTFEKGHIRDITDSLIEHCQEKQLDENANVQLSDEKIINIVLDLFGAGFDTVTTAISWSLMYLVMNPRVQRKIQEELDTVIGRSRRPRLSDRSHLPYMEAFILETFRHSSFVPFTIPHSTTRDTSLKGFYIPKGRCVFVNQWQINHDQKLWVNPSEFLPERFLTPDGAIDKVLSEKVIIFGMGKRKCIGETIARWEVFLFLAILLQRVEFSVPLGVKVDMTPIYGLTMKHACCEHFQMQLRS
Tumor necrosis factor (Homo sapiens), sequence (P01375 whole entry, looked up): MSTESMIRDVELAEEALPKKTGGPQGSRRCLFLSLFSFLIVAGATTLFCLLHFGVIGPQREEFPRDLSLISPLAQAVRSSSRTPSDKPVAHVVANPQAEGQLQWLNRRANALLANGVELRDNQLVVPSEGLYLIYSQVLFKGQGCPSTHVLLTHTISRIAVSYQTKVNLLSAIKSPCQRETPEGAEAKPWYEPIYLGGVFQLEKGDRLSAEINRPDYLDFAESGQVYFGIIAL
human CYP1A2, CYP1A2 (gene 1544), sequence (P05177 whole entry, looked up): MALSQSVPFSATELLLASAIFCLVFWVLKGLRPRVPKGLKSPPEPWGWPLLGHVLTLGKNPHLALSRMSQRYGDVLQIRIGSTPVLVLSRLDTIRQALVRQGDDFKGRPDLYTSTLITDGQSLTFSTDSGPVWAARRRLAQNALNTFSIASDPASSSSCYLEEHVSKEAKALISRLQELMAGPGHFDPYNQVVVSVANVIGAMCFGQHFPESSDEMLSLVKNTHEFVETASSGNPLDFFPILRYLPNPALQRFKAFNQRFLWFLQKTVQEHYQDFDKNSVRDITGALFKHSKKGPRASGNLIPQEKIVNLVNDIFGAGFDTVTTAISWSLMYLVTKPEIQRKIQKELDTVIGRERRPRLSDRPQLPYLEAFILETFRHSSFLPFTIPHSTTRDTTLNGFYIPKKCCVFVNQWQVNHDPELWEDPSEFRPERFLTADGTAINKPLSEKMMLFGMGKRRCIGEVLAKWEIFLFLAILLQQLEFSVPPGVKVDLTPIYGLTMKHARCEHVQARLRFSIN
human CYP2B6, CYP2B6 (gene 1555), sequence (P20813 whole entry, looked up): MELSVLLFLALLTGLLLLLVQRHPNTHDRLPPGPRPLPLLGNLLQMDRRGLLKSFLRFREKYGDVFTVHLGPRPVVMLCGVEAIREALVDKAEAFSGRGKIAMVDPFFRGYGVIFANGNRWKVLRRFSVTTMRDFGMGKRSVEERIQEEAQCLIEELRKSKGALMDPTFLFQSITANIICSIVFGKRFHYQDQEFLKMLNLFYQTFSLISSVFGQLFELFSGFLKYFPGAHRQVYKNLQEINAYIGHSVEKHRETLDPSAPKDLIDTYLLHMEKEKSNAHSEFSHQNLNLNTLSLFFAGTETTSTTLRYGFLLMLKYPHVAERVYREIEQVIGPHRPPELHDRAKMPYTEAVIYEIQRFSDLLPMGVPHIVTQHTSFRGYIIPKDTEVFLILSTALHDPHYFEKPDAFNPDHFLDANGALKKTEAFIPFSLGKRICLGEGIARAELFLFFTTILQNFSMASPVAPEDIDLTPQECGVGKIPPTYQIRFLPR

Usually AC50 stands for the midpoint of the concentration-response curve, whichever way the signal moves. Take `Fc1ccccc1[C@@H](F)COC1CCC(Nc2ncnc3[nH]ncc23)CC1` (some centres undefined): the AC50 is 20 µM (active) in assay [1]; 20 µM (active) with CD38, CD38 (gene 952); 16.3 µM (active) with CD40, CD40 (gene 958); 24.2 µM (active) in the assay with CD69, CD69 (gene 969); 31.6 µM (active) in assay [5]; 13.7 µM (active) in [7]. Besides, the AC50 in assay [8] is 20 µM (active); in [9] it was 26.8 µM (active); in assay [10] it was 25.4 µM (active). Further, the result in assay [2], in assay [3], in [4], in [6] and in assay [11] was inactive.
As for `NC(=O)NO`, the outcome is “inactive” in assay [1]; “inactive” in assay [2]; “inactive” in [3]; “inactive” in assay [4]; “inactive” in the assay with CD38, CD38 (gene 952); “inactive” with CD40, CD40 (gene 958). In addition, the outcome with CD69, CD69 (gene 969) was “inactive”; in [5], “inactive”; in [6] it was “inactive”; in assay [7], “inactive”; in assay [8] it was “inactive”; in assay [9], “inactive”. Also, the result in assay [10] was inactive.
As for `Cc1ccc(S(=O)(=O)O)cc1C`, the outcome in assay [1] was “inactive”; in assay [2], “inactive”; in assay [3] it was “inactive”; in assay [4] it was “inactive”; in the assay with CD40, CD40 (gene 958), “inactive”; with CD69, CD69 (gene 969) it was “inactive”. In addition, the outcome in assay [5], in assay [6], in assay [12], in assay [7], in assay [8] and in assay [9] was inactive. For the same molecule, the outcome in assay [10] was inactive.
In the case of `CNS(=O)(=O)c1cc(C(=O)N2CCC(CCN3C4CCC3CC(n3c(C)nc5ccccc53)C4)(c3cccc(F)c3)CC2)c(Cl)cc1F` (centres undefined), the AC50 is 18.3 µM (active) in assay [1]; 5.99 µM (active) in assay [4]; 23.2 µM (active) with CD40, CD40 (gene 958); 20 µM (active) with CD69, CD69 (gene 969); 27.5 µM (active) in assay [5]; 12.6 µM (active) in [7]. For the same molecule, the AC50 was 20 µM (active) in [8], 10.4 µM (active) in assay [9] and 16.7 µM (active) in assay [10]. Besides, the outcome in assay [2], in assay [3], in assay [6] and in assay [12] was inactive.
For the molecule `CCc1cc(SCc2sc(-c3ccc(C(F)(F)F)cc3)nc2CN2CCN(c3ccc(OC)cc3)CC2)ccc1OCC(=O)O`, the AC50 was 13.3 µM (active) in assay [1]; 30.2 µM (active) in assay [2]; 38.1 µM (active) in assay [3]; 24.7 µM (active) in [4]; 10.3 µM (active) in the assay with CD38, CD38 (gene 952); 11.7 µM (active) with CD40, CD40 (gene 958). Moreover, the AC50 is 15.1 µM (active) with CD69, CD69 (gene 969); 11.4 µM (active) in assay [5]; 12.2 µM (active) in assay [6]; 21.5 µM (active) in assay [7]; 20 µM (active) in [8]; 9.97 µM (active) in [9]. Moreover, the AC50 in assay [10] is 14.2 µM (active). Besides, in [11], the molecule was classed as inactive.
Consider `CC(C)(O)c1coc(S(=O)(=O)NC(=O)Nc2c3c(cc4c2CCC4)CCC3)c1`, for which the outcome in assay [1] was “inactive”; in assay [2], “inactive”; in [4] it was “inactive”; with CD38, CD38 (gene 952), “inactive”; with CD40, CD40 (gene 958), “inactive”; in the assay with CD69, CD69 (gene 969), “inactive”. Also, the result in assay [5], in assay [6], in assay [7], in assay [8], in [9] and in [10] was inactive. For the same molecule, the result in assay [11] was inactive. Also, the AC50 was 0.405 µM (active) in assay [3], 6.39 µM (active) in assay [13] and 16 µM (active) in assay [14].
`C[C@](N)(Cc1ccc(O)c(O)c1)C(=O)O`: the outcome is “inactive” in assay [1]; “inactive” in assay [2]; “inactive” in [3]; “inactive” in assay [4]; “inactive” in the assay with CD40, CD40 (gene 958); “inactive” with CD69, CD69 (gene 969). The result in [5], in assay [6], in assay [12], in [8] and in assay [10] was inactive. For the same molecule, the AC50 in assay [7] was 10.8 µM (active); in assay [9], 23.9 µM (active).
As to `CC(=O)c1ccc2c(c1)[C@H](NC(=O)c1ccc(F)cc1)[C@@H](O)C(C)(C)O2`, the outcome in assay [1] was “inactive”; in assay [2], “inactive”; in assay [3], “inactive”; in assay [4], “inactive”; in the assay with CD40, CD40 (gene 958), “inactive”; with CD69, CD69 (gene 969) it was “inactive”. The result in [5], in [6], in [12], in [7], in [8] and in [10] was inactive. In addition, the AC50 in [9] is 4.31 µM (active).
